From PubChem BioAssay
LmPK inhibitor – blocks Leishmania mexicana pyruvate kinase activity. Potency, µM (doses to about 57.5 µM), hits mostly inhibitors. Q27686. hit rate 0.37% among 290,000. purified LmPK, Kinase-Glo ATP luminescence, 1 h
Target sequence (Q27686 whole entry, looked up): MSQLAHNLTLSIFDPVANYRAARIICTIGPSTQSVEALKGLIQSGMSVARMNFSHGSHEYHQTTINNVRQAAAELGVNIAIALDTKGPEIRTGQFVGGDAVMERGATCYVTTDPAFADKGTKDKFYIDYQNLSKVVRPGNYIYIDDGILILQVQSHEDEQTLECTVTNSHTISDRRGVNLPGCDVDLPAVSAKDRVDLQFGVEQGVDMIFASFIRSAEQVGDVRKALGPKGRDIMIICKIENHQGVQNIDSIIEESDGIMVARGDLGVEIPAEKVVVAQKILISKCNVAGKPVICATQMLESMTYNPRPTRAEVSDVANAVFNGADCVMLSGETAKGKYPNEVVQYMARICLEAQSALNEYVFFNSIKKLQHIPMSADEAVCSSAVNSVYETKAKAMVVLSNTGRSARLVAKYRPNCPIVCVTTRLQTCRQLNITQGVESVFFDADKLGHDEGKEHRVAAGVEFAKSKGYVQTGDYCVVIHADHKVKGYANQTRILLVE
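Purified LmPK (0.1 nM) with 0.5 mM PEP and 0.1 mM ADP in imidazole buffer pH 7.2 with MgCl2/KCl, 1 h at room temperature. ATP formed was read by luciferase luminescence and normalized to no-enzyme and uninhibited controls.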
Tb PYK inh – inhibitors of Trypanosoma brucei pyruvate kinase | Q57TT1 | TbPYK enzyme, Kinase-Glo Plus ATP luminescence, 45 min | Potency, µM (highest dose often 76.8 µM), usual class: inhibitors | hit rate 0.12% among 410,000 | AID 624173; also: nearly all actives have a fitted effect of over 50% in size
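Luminescence from Kinase-Glo Plus, added after a 45-minute room-temperature reaction, served as the end-point read-out. The enzyme and substrate were preincubated with compound before ADP (130 uM final) initiated turnover. Concentration-effect curves came from normalized qHTS data.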
RE007 growth inh – less growth of the S. pombe RE007 Vpr strain | Potency, µM (top dose mostly 92.2 µM), usual class: inhibitors | hit rate 0.21% among 360,000 | AID 651644 | S. pombe RE007 Vpr strain, BacTiter-Glo ATP luminescence, 24 h; active = well fitted falling curve with a large enough effect; inconclusive = small, poorly fitted or top-dose-only effect; inactive = no such curve, though single readings can be large or run the other way; also: nearly all actives have a fitted effect of over 50% in size
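Fission yeast strain RE007, carrying one chromosomally integrated HIV-1 vpr copy, was seeded at OD 0.01 in PMG+AL medium with 23 nL pinned compound. After 24 h at 30 °C and 99% humidity, viability was read by BacTiter-Glo luminescence.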
AMA1 RON2 block – AMA1-RON2 (P. falciparum) interaction inhibition; AlphaScreen AMA1-biotinylated RON2 peptide binding; Potency, µM (series often up to 58.2 µM), usual class: inhibitors; hit rate 0.2% among 360,000; also: nearly all actives have a fitted effect of over 45% in size
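AMA1 (3D7) with his tag at 25 nM final met compounds first, then biotinylated RON2 peptide at 25 nM; detection used donor plus acceptor beads, 10 µg/mL apiece, read by AlphaScreen after 30 min at room temperature.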
SARS PLpro yeast – inhibitors of SARS-CoV papain-like protease in yeast; S. cerevisiae expressing SARS-CoV PLpro, growth rescue; Potency, µM (series often up to 32.9 µM), hits mostly activators; hit rate 0.19% among 330,000; AID 485353; calls by dose curve; also: nearly all actives have a fitted effect of over 55% in size
Of the large screens only hits and unclear results are named; the others gave an inactive call. The list is not random: actives were taken first. Their share in the collection is about 0.81%. Unless noted, calls follow the shape of the dose curve; as a rule, active = well fitted curve in the direction sought with a large enough effect; inconclusive = small, poorly fitted or top-dose-only effect, or another doubt; inactive = no such curve, though single readings can be large; an effect the other way counts as inactive or inconclusive.

O=C1N=C(c2ccccc2)S/C1=C\c1cccs1	Tb PYK inh 7.9µM
Cc1nonc1C(=O)N/N=C/c1ccc(O)c(O)c1	LmPK inhibitor 13µM, Tb PYK inh inconclusive, RE007 growth inh inconclusive
O=C1CC2(CCCCC2)CC(=O)N1CCc1ccccc1	none (no result: LmPK inhibitor, SARS PLpro yeast)
C[C@@H]1C[C@H]2[C@@H]3CCC4=CC(=O)C=C[C@]4(C)C3(F)[C@@H](O)C[C@]2(C)[C@@]1(O)C(=O)CO (some centres not stated)	none (no result: LmPK inhibitor, RE007 growth inh, AMA1 RON2 block, SARS PLpro yeast)
CC1CCc2cc(F)ccc2N1S(=O)(=O)c1ccc(F)cc1 (configuration not stated)	SARS PLpro yeast 8.9µM
Cc1ccc2c(c1)Cc1nc3ccccc3nc1-2	LmPK inhibitor 18µM, Tb PYK inh inconclusive, RE007 growth inh inconclusive
Cc1ccc(-c2cn3c(=S)[nH]nc3s2)cc1	LmPK inhibitor 2.2µM, Tb PYK inh inconclusive
N#Cc1cc2c([nH]c1=S)CCCC2	Tb PYK inh 5.6µM
Clc1ccc(Nc2nnc(Cc3ccncc3)c3ccccc23)cc1	none (no result: LmPK inhibitor, RE007 growth inh, AMA1 RON2 block, SARS PLpro yeast)
CCc1ccn2cc(-c3cc(-c4ccccc4)no3)nc2c1	LmPK inhibitor 16µM
COC(=O)c1ccccc1NC(=O)CCC(=O)N1CCOc2ccccc21	none (no result: LmPK inhibitor, RE007 growth inh, AMA1 RON2 block, SARS PLpro yeast)
COc1ccc(-c2nc(CSCC(=O)N3CCN(c4cccc(C)c4C)CC3)c(C)o2)cc1OC	none (no result: LmPK inhibitor, RE007 growth inh, AMA1 RON2 block, SARS PLpro yeast)
CCCCN(CCCC)CC(O)c1cc(Cl)cc2c1-c1ccc(Cl)cc1/C2=C/c1ccc(Cl)cc1 (configuration not stated)	none (no result: LmPK inhibitor, RE007 growth inh, AMA1 RON2 block, SARS PLpro yeast)
O=C(CC1OC(=O)c2ccccc21)Nc1ccccc1N1CCOCC1 (configuration not stated)	none
COc1ccc(-c2n[nH]c(=S)n2-c2cc(OC)ccc2OC)cc1	LmPK inhibitor 3.5µM, Tb PYK inh 2.8µM
Cc1occc1-c1n[nH]c(=S)n1-c1ccccc1	LmPK inhibitor inconclusive, Tb PYK inh 18µM
COc1ccc(OC)c(-n2c(-c3cccc(O)c3)n[nH]c2=S)c1	LmPK inhibitor 2µM, Tb PYK inh 14µM
CC(=O)N1CCN(C(=O)CC2OC(=O)c3ccccc32)CC1 (configuration not stated)	RE007 growth inh 45µM
CCCCCCCCCCCCCC(=O)OCC(COP(=O)([O-])OCC[N+](C)(C)C)OC(=O)CCCCCCCCCCCCC (configuration not stated)	none (no result: LmPK inhibitor, RE007 growth inh, AMA1 RON2 block, SARS PLpro yeast)
CCN(CC)CCOCCOC(=O)C(CC)(CC)c1ccccc1 (tested in a mixture with another compound)	none (no result: LmPK inhibitor, RE007 growth inh, AMA1 RON2 block, SARS PLpro yeast)
CN(C)c1ccc(N/C=C/C(=O)c2ccccc2)cc1	LmPK inhibitor 5.6µM, Tb PYK inh inconclusive, AMA1 RON2 block inconclusive
S=c1[nH]nc(-c2cc(-c3ccco3)[nH]n2)n1-c1ccccc1Cl	Tb PYK inh inconclusive
CC(C)(Oc1ccc(C2CCCc3ccccc32)cc1)C(=O)O (configuration not stated)	none (no result: LmPK inhibitor, RE007 growth inh, AMA1 RON2 block, SARS PLpro yeast)
CC(=O)Nc1ccc(N/C=C/C(=O)c2ccccc2)cc1	RE007 growth inh inconclusive
CCOC(=O)CCCc1sc(N)nc1-c1[nH]c(=O)[nH]c1C	Tb PYK inh inconclusive, AMA1 RON2 block 1.5µM
COc1ccc(OC)c(-n2c(-c3cc(-c4ccc(F)cc4)n[nH]3)n[nH]c2=S)c1	LmPK inhibitor 14µM, Tb PYK inh inconclusive
O=C(N/N=C/c1ccc(O)c(O)c1)N/N=C/c1ccc(O)c(O)c1	AMA1 RON2 block inconclusive
Cc1ccc2nc(-c3cc(-c4ccccc4)no3)cn2c1	none
COc1cccc(C(=O)/C=C/Nc2cccc(O)c2)c1	LmPK inhibitor 14µM, Tb PYK inh inconclusive
COc1ccc(OC)c(-n2c(-c3cc(-c4ccco4)[nH]n3)n[nH]c2=S)c1	Tb PYK inh 3.2µM
CC1CCc2cc(F)ccc2N1S(=O)(=O)c1ccc(Cl)nc1 (configuration not stated)	none
COc1cc(/C=N/NC(=O)c2nonc2C)ccc1O	LmPK inhibitor 14µM
CN=C(NC)NCc1ccccc1	none (no result: LmPK inhibitor, RE007 growth inh, AMA1 RON2 block, SARS PLpro yeast)
COc1cc(/C=N/NC(=O)c2nc(C)cc(C)n2)ccc1O	none
CCN(CC)C(=O)C1CCCN(c2ncnc3c2nc2n3CCCCC2)C1 (configuration not stated)	none (no result: LmPK inhibitor, RE007 growth inh, AMA1 RON2 block, SARS PLpro yeast)
Cc1ccc(-c2n[nH]c(=S)n2C)cc1	none
N#Cc1cc2c([nH]c1=O)CCCC2	none
C[N+]1(C)CCN(C[C@@](O)(c2ccccc2)C2CCCCC2)CC1	none (no result: LmPK inhibitor, RE007 growth inh, AMA1 RON2 block, SARS PLpro yeast)
O=[N+]([O-])c1cc(Cl)cc(/C=N/NC(=S)Nc2ccc(S(=O)(=O)N3CCOCC3)cc2)c1O	AMA1 RON2 block 10µM
CNC(=O)COC(=O)c1ccc(-c2nc3ccccc3s2)s1	LmPK inhibitor 14µM
Cc1cc2nc(-c3cccnc3SCC(=O)NCc3ccco3)[nH]c2cc1C	LmPK inhibitor inconclusive
Cc1cc2nc(-c3cccnc3SCC(=O)NC3CC3)[nH]c2cc1C	LmPK inhibitor 14µM (no result: Tb PYK inh, RE007 growth inh, AMA1 RON2 block)
COCCCNC(=O)COC(=O)c1ccc(-c2nc3ccccc3s2)s1	none
O=C1C=CC(=O)C(C2=C3C(=O)N(CCc4ccccc4)CC(=O)N3CCC2)=C1	LmPK inhibitor inconclusive, Tb PYK inh 2.5µM
Cn1c(SCc2ccc(F)cc2)nc2ccc(C(=O)NCc3cccc(Cl)c3)cc21	none (no result: LmPK inhibitor, RE007 growth inh, AMA1 RON2 block, SARS PLpro yeast)
CN(C)c1ccc(N/C=C/C(=O)C(C)(C)C)cc1	none
CCOC(=O)CCc1c(C)n[nH]c1C	none
CCCCCCCCCCCCCCCCCC(=O)[O][Al]	none (no result: LmPK inhibitor, RE007 growth inh, AMA1 RON2 block, SARS PLpro yeast)
c1coc(-c2ncc[nH]2)c1	AMA1 RON2 block 28µM
COc1ccc(-c2cc(-c3n[nH]c(=S)n3-c3cc(OC)ccc3OC)[nH]n2)cc1	LmPK inhibitor inconclusive, Tb PYK inh inconclusive
O=C(/C=C/Nc1ccccc1)c1ccccc1	LmPK inhibitor 7.9µM, RE007 growth inh inconclusive
